Each structure is given as a SMILES string. Values joined by “and” are separate entries in the source; they are usually repeats but may differ in a detail not shown here. Equal values may be shown once. Inconclusive results are not listed. A number with no mark means an inactive call. Calls follow the shape of the dose curve; as a rule, active = well fitted activation curve with a large enough effect in the signal ratio; inconclusive = small, poorly fitted or top-dose-only effect, or a change in a side signal; inactive = flat fitted curve, though single readings scatter; the % refers to the signal ratio.

This note sets out measurements from PubChem BioAssay (NCATS).

The assay is described as follows: qHTS assay for small molecule activators of the nuclear factor-kappa B (NF-kB) signaling pathway (AID 651749). Also: series mostly up to about 77 µM; % of control where 0% means no effect. The following applies: NF-kB-bla ME-180 cells, beta-lactamase FRET ratio, 16 h; activation: hits give high values. From the text:
National Center for Advancing Translational Sciences [NCATS] NIH Chemical Genomics Center [NCGC] U.S. Environmental Protection Agency [EPA] National Institutes of Environmental Health Sciences [NIEHS] National Toxicology Program [NTP] Assay Overview: Transcription factors and their stimulated target gene expression play pivotal roles across many cellular processes including responses to environmental stimuli. Proper regulation of associated pathways is critical to maintain cell health and function. Constitutive activation of transcription factor pathways has been implicated in tumors as it may block cellular functions such as apoptosis and lead to invasion and metastasis. One important transcription factor that stimulates gene expression in response to cytokines, UV radiation, and other stimuli is nuclear factor-kappa B (NF-kB). To measure activation of the NF-kB pathway, the NF-kB-bla ME-180 cell line stably expressed beta-lactamase reporter gene under the regulation of a NF-kB response element was obtained from Invitrogen. This assay allows measurement of the NF-kB pathway activity induced by compounds in a ME-180 cell line. This system quantitates NF-kB activity using a FRET-based assay system where beta-lactamase expression disrupts FRET, allowing for fluorescent measurement of activity.
Assay Protocol Summary: For toxicology screening, 2,000 cells in 5 uL/well were dispensed into black, clear-bottom 1536-well plates using a Multidrop Combi (Thermo Scientific) dispenser. Following transfer of 23 nL compound or DMSO vehicle by a pin tool, the plates were incubated 16 hr at 37C and 5% CO2.
(Quantitative high-throughput screening tests each substance at several concentrations.)
In the case of `C#CCN1C(=O)COc2cc(F)c(N3C(=O)C4=C(CCCC4)C3=O)cc21`, the activation was -1.45%.
In the case of `C=CC1(C)OC(=O)N(c2cc(Cl)cc(Cl)c2)C1=O` (stereo not given) it was -0.261%; in that of `CCOC(=O)COc1cc(-c2nn(C)c(OC(F)F)c2Cl)c(F)cc1Cl`, 1.18%.
In the case of `CCCCCCCCCCCCC1=C(OC(C)=O)C(=O)c2ccccc2C1=O` it was -0.928%.
Consider `CCOC1Oc2ccc(OS(C)(=O)=O)cc2C1(C)C` (stereo not given), for which the activation was 0.657%.
`CC(Oc1ccc(Cl)cc1Cl)C(=O)O` (stereo not given): the activation is -1.28%.
Then `CS(=O)(=O)c1cc(C(F)(F)F)ccc1C(=O)c1cnoc1C1CC1`, with 0.439%.
Then `CCC[CH2][Sn](=[O])[CH2]CCC`, with -1.97%; and `O=C(O)C(F)(F)C(F)(F)C(F)(F)C(F)(F)C(F)(F)C(F)(F)C(F)(F)C(F)(F)C(F)(F)F`, with 1.39% and -1.65%; and `CCNc1nc(NC(C)C)nc(OC)n1`, with -1.42%.
Then `COC(=O)C(C)Oc1ccc(Oc2ccc(Cl)cc2Cl)cc1` (stereo not given), with -0.397%; and `CCNc1nc(NC(C)(C)C)nc(SC)n1`, with -1.56%.
As for `COCC(=O)N(c1c(C)cccc1C)N1CCOC1=O`, the activation was -1.88%.
Consider `COc1cc(OC)nc(NC(=O)NS(=O)(=O)c2cc(NC=O)ccc2C(=O)N(C)C)n1`, for which the activation is 1.99%.
Then `Cc1[nH]c(=O)n(C(C)(C)C)c(=O)c1Cl`, with -0.578%; and `COC(=O)NS(=O)(=O)c1ccc(N)cc1`, with -0.373% and -0.594%; and `CCCCCCCCCCCC#N`, with -0.827%.
Then `CCOP(OCC)OCC`, with -0.0576%.
Then `O=C(NC(=O)c1c(F)cccc1F)Nc1ccc(OC(F)(F)C(F)OC(F)(F)F)c(Cl)c1` (stereo not given), with 1.61%.
With `CCCCN(CC)c1c([N+](=O)[O-])cc(C(F)(F)F)cc1[N+](=O)[O-]`, the activation was -1.55%.
On to `CC1(C)[C@H](C=C(Cl)Cl)[C@H]1C(=O)O[C@H](C#N)c1ccc(F)c(Oc2ccccc2)c1`, for which the activation was 4.2%.
In the case of `CCOP(N)(=O)Oc1ccc(SC)c(C)c1` (stereo not given) it was 0.0027%; in that of `CCOP(=O)(OCC)SCSC(C)(C)C`, -3.03%; in that of `CNC(=O)Oc1cccc2c1OC(C)(C)C2O` (stereo not given), 0.725%.
As for `O=[N+]([O-])Nc1nccn1Cc1ccc(Cl)nc1`, the activation is -1.97%.
Then `CCCCCCCCCCCCCCC(Br)C(=O)O` (stereo not given), with 5.98%; and `CC(C)N(C(=O)COc1nnc(C(F)(F)F)s1)c1ccc(F)cc1`, with -1.4%; and `CSc1nnc(C(C)(C)C)c(=O)n1N`, with -0.061%.
For `CCCCOCN(C(=O)CCl)c1c(CC)cccc1CC`, the activation is -3.81%.
Then `COC(=O)c1ccccc1S(=O)(=O)NC(=O)N(C)c1nc(C)nc(OC)n1`, with -0.341%; and `C=CC(=O)NCO`, with 0.439% and -0.866%; and `[Ga]#[As]`, with -0.5%.
In the case of `COP(=O)(OC)O/C(C)=C/C(=O)N(C)C` it was -1.74%; in that of `O=C1c2ccccc2C(=O)C1C(=O)C(c1ccccc1)c1ccc(Cl)cc1` (stereo not given), -3.47%.
In the case of `O=P(O)(O)CN(CP(=O)(O)O)CP(=O)(O)O` it was 0.3%; in that of `O=Cc1cccc(Oc2ccccc2)c1`, -0.909%.
As to `O=C(O)[C@@H]1[C@H](C(=O)O)[C@@]2(Cl)C(Cl)=C(Cl)[C@]1(Cl)C2(Cl)Cl`, the activation is -0.556%.
In the case of `CC1=NNC(=O)N(/N=C/c2cccnc2)C1`, the activation was 0.0556%.
In the case of `CCOc1ccc(C(C)(C)COCc2cccc(Oc3ccccc3)c2)cc1` it was 2.46%.
For the compound `COc1cc(OC)nc(Sc2cccc(Cl)c2C(=O)O)n1`, the activation is 0.833%.
